# The sample as a whole holds a higher share of hits than the screen did.
# hDAT+cocaine = modulates human dopamine transporter uptake under cocaine; LLC-PK1 hDAT cells, [14C]-dopamine uptake with cocaine IC80; actives deviate in either direction; B-score at 10 µM; 110,000 compounds, 1.3% hits; AID 449768;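 active means Z score or B-score, a plate-position-corrected score, falls beyond the plate's 99.7% confidence bounds, in either direction; inactive means both scores lie inside the 99.7% bounds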
# Target sequence (Q01959 whole entry, looked up): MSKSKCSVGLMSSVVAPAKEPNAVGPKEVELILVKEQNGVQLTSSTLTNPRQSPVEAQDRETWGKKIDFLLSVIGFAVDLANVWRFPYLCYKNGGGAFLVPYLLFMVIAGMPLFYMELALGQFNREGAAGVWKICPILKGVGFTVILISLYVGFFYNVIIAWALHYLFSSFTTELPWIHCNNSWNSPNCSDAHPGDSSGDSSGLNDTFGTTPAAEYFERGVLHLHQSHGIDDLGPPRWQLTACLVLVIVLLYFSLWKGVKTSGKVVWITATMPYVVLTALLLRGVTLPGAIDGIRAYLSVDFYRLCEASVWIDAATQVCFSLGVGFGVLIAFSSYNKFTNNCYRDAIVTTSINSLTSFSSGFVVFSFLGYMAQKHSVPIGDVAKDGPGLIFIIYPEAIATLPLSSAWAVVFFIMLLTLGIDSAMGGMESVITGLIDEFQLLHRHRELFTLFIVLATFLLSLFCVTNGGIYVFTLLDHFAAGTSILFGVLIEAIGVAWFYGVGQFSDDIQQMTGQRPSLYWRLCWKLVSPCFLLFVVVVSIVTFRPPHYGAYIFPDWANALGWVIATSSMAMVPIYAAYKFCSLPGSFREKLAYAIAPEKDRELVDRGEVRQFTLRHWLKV
# BAP1 block = blocks human BAP1 ubiquitin-AMC hydrolysis; recombinant BAP1, Ub-AMC hydrolysis fluorescence kinetic; hits give low values; AID 436; calls only at 20 µM; 72,000 compounds, 0.48% hits;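 active means activity remaining at or below 50% of control, provided the compound also passes the data quality filters; inactive means the rest, including low values that fail the filters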
# D1 mod = D1 dopamine receptor (human) allosteric modulation; AID 641; HEK293 D1, CRE-luciferase, dopamine EC30 potentiation; actives deviate in either direction; P21728; 58,000 compounds, 5.9% hits; B-score at 10 µM;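 active means luminescence count or its row- and column-corrected plate score outside the 99.7% band of the plate's sample wells, on either side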
# D1 mod confirm = D1 receptor (human) allosteric modulation, confirmed; HEK293 D1 CRE-luciferase, dopamine EC30 potentiation; hits give high values; shares compounds with D1 mod; luminescence at 10 µM; 2,200 compounds, 88% hits;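 active means luminescence in either of two replicates above the same-plate mean plus 3 SD of the low-dose dopamine control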
# D1 ag no DA = D1 (human) signaling in absence of dopamine. HEK293 D1 CRE-luciferase, luminescence, no dopamine; hits give high values. luminescence at 10 µM. shares compounds with D1 mod. 1,900 compounds, 0.8% hits; in the data active means luminescence above about 3900
# Isoprot counter = counter-screen for D1 modulators: isoproterenol response in HEK293 cells. 2,200 compounds, 63% hits. luminescence at 10 µM. shares compounds with D1 mod. HEK293 D1 CRE-luciferase, isoproterenol EC30 counter-screen; hits give high values;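 active means luminescence in either replicate above plate mean of wells with a partly effective reference agonist dose plus 3 SD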;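 further: isoproterenol raises cAMP through native beta-adrenoceptor Gs so signal bypasses D1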
# Hits are given with their value; . = inactive; / = not tested or not shown.
SMILES,hDAT+cocaine,BAP1 block,D1 mod,D1 mod confirm,D1 ag no DA,Isoprot counter
COc1ccc(-c2csc(NCc3ccco3)n2)cc1,.,/,/,/,/,/
O=S(=O)(c1cccs1)N1CCN(c2ncccn2)CC1,.,/,.,/,/,/
CCOC(=O)Cc1[nH]nc2c1C(c1cccc(OC)c1OC)C(C#N)=C(N)O2 (centres undefined),.,.,6.3,7976,.,.
Cc1cc(C)nc(SCC(=O)N2CCCCC2)n1,.,.,2.9,5424,.,.
Cc1cc(C)cc(C2CC(C)(O)CC(c3cc(C)cc(C)c3)S2)c1 (centres undefined),/,.,/,/,/,/
N#Cc1nc(-c2ccco2)oc1NCCc1ccccc1,.,/,5.5,13580,.,3636
C=CCn1c(SCc2ccc(Cl)cc2)nc2c1c(=O)[nH]c(=O)n2C,.,/,2.9,8180,.,3348
CCOC(=O)c1c(NC(=O)OC)sc(C(=O)N(CC)CC)c1C,.,/,4.2,8956,.,3244
Cc1noc(C)c1CSc1nnc2scc(-c3ccc(Cl)cc3)n12,.,.,7.8,18508,.,4540
COc1ccc(-c2nc(CN3CCC(C(=O)NC(C)C)CC3)c(C)o2)cc1OC,/,.,.,/,/,/
O=C(Nc1nc(-c2ccc(Br)cc2)cs1)c1cc(Cl)ccc1[N+](=O)[O-],/,.,/,/,/,/
CC1CCc2c(sc(N)c2C(=O)Nc2cccc(Cl)c2)C1 (centres undefined),/,.,/,/,/,/
Cn1c(SCC(=O)NCc2ccc3c(c2)OCO3)nnc1-c1cccs1,.,/,.,/,/,/
COc1ccc(CN2CCN(S(=O)(=O)c3ccc(F)cc3)CC2)cc1OC,.,.,22,24864,.,4916
CCN(CC)CCNc1nc2c(c(=O)[nH]c(=O)n2C)n1CCOc1ccccc1,/,.,.,/,/,/
CCCCn1cc(C(C)(C)C)c(C#N)c1NC(C)=O,.,.,6,9748,.,3100
CCOC(=O)c1c(C)nc(-c2ccccc2)nc1NC(C)=O,.,.,.,/,/,/
Cc1cc(=O)oc2cc(OCC(=O)NCCc3nc4ccccc4[nH]3)ccc12,.,.,3.2,6860,.,.
CCn1nc(NS(=O)(=O)c2ccccc2)c2cc3cccc(C)c3nc21,.,.,.,/,/,/
CCC(c1ccccc1)c1nnc(N)s1 (centres undefined),/,.,/,/,/,/
O=C(Nc1nc(-c2cccc3ccccc23)cs1)c1ccccc1Cl,/,.,/,/,/,/
COc1cc2c(cc1OC)C(C)N(C(=O)c1cc3n(n1)C(C(F)(F)F)CC(c1ccco1)N3)CC2 (centres undefined),.,.,5.98,12888,.,4328
CCCCOC(=O)Nc1ccccc1C(=O)N1CCCC1,/,/,.,/,/,/
O=C1Nc2ccc(S(=O)(=O)N3CCCC3)c3ccc(S(=O)(=O)N4CCCC4)c1c23,.,/,5.2,12808,/,2900
Cc1nc(CSc2nnc3scc(-c4ccccc4)n23)cs1,.,.,10,21372,.,4364
SMILES,hDAT+cocaine,BAP1 block,D1 mod,D1 mod confirm,D1 ag no DA,Isoprot counter
CN(Cc1ccccc1)c1nc2c(c(=O)[nH]c(=O)n2C)n1CCOc1ccccc1,.,.,6.8,12188,.,4732
COc1ccc2[nH]c3nc(SCc4nnc(-c5ccccc5)o4)nnc3c2c1,.,.,.,/,/,/
COc1ccc(C(=O)Nc2ccccn2)cc1,.,/,/,/,/,/
Cc1ccc(-c2csc3nnc(SCc4csc(C)n4)n23)cc1,.,.,9.3,22688,.,5044
O=c1oc(-c2ccccc2)nc2sc3c(c12)CCCC3,.,/,/,/,/,/
CCN(CC(=O)Nc1ccc2c(c1)OCCO2)C(=O)c1cccc(S(=O)(=O)N2CCOCC2)c1,.,.,3,.,/,.
CCC(C)NC(=O)c1cc2nc(-c3cccs3)cc(C(F)(F)F)n2n1 (centres undefined),/,.,/,/,/,/
C=CCn1c(N)c(C(=O)OC(C)CC)c2nc3ccccc3nc21 (centres undefined),.,/,7.5,14864,.,3132
O=C(c1ccc(C(=O)N2CCN(c3cccc(Cl)c3)CC2)cc1)N1CCN(c2cccc(Cl)c2)CC1,/,.,/,/,/,/
CCCn1c(=O)c2ccccc2n2c(SCCOc3ccccc3)nnc12,.,.,4.7,10356,/,.
Cc1cc(C(F)F)n2ncc(C(=O)NC3CCCCCC3)c2n1,.,.,6.3,10720,.,4900
CC(C)Cn1c(=O)c(C(=O)Nc2cnccn2)c(O)c2ccccc21,.,.,3.37,9760,.,.
O=C1c2ccccc2C(=O)N1c1ccc(Cl)c([N+](=O)[O-])c1,/,.,/,/,/,/
CCOc1ccc2c(=O)c(Oc3ccccc3OCC)coc2c1,.,/,/,/,/,/
N#Cc1nc(-c2cccs2)oc1NCCc1ccccc1,.,.,12,14100,.,13268
C=CCOC(=O)C1=C(C)NC(=O)NC1c1ccccc1 (centres undefined),/,.,/,/,/,/
COc1cccc(-n2c(SCC(=O)Nc3cc(C)on3)nc3c([nH]c4ccccc43)c2=O)c1,.,.,5.7,10104,.,4472
c1ccc(Cc2nn3c(C4COc5ccccc5O4)nnc3s2)cc1 (centres undefined),.,.,6,14652,.,3728
CSc1ncccc1C(=O)OCc1ccccc1F,.,.,10,16732,.,3808
COc1cc(NC(=O)c2onc(C)c2Cl)c(OC)cc1Cl,.,.,.,/,/,/
CCc1nnc(NC(=O)CSc2nnc3scc(-c4ccc(C)cc4)n23)s1,.,.,.,/,/,/
Cn1c(NCc2ccco2)nc2c1c(=O)n(Cc1ccc(Cl)cc1Cl)c(=O)n2C,.,.,.,/,/,/
CCN1C(=Cc2ccc3ccccc3[n+]2CC)Sc2cc(NC(C)=O)ccc21,/,.,/,/,/,/
CCOCCCNC(=O)C(c1ccc(Cl)cc1)N1CCN(c2ccccc2)CC1 (centres undefined),.,.,.,/,/,/
Cc1ccc(S(=O)(=O)Nc2nc3ccccc3nc2NCc2ccco2)cc1,.,.,.,/,/,/
SMILES,hDAT+cocaine,BAP1 block,D1 mod,D1 mod confirm,D1 ag no DA,Isoprot counter
Cc1ccc(Cn2nnnc2CN2CCC(NC(=O)c3ccc(Br)cc3)CC2)cc1,.,/,/,/,/,/
Cn1c(=O)c2c(nc(NCc3ccco3)n2CC(O)COc2ccccc2)n(C)c1=O (centres undefined),/,.,.,/,/,/
O=C(O)c1ccc(-c2ccc(O)c(F)c2)cc1,.,.,5.9,7760,.,2940
C=C(C)c1cccc(C(C)(C)NC(=O)N2CCCCCC2)c1,/,.,/,/,/,/
CCc1nnc(NC(=O)CSc2nnc(-c3ccc(O)cc3)n2-c2ccccc2)s1,/,.,/,/,/,/
O=C(Nc1nc(-c2cccs2)cs1)c1ccc(Cc2ccccc2)cc1,/,.,/,/,/,/
C=CCSc1nc2c(c(=O)[nH]c(=O)n2C)n1C(C)C,.,.,9.5,11684,.,3388
COc1ccc(N(CC(=O)Nc2ccc(OC)c(Cl)c2)S(=O)(=O)c2c(C)noc2C)cc1,.,.,/,/,/,/
CCCCCn1c(N(C)Cc2ccccc2)nc2c1c(=O)[nH]c(=O)n2C,.,.,14.1,21892,.,9964
CSc1ncccc1C(=O)OCc1ccccc1,.,.,/,/,/,/
N#Cc1c(N)nc(SCc2ccncc2)c(C#N)c1-c1cccs1,.,/,6.5,8108,.,4352
COc1ccc(Nc2oc(-c3cccs3)nc2C#N)cc1,.,.,8.1,16196,.,4256
COC(=O)c1c(NC(=O)c2ccc([N+](=O)[O-])cc2Cl)sc2c1C(C(=O)OC)CC2 (centres undefined),/,.,/,/,/,/
CCC(O)(CC)C12CC3CC(CC(C3)C1)C2,/,.,/,/,/,/

# Screening data deposited in PubChem BioAssay by several laboratories.
